According to PubChem BioAssay (EPA / NIEHS):
Activity calls are given as the source filed them. How the source made its calls: active means hit-call score of the fitted dose curve at least 0.9, where 1 is the maximum; inactive means score below 0.9.

Assays:
Conditions in all cases: mRNA level, 48 h; actives raise or lower the signal
[1] = read-out: Glutamate-cysteine ligase catalytic (GCLC), GCLC (gene 2729); assay: LTEA_HepaRG_GCLC: Life Technologies and Expression Analysis (LTEA) Assay for Glutamate-cysteine ligase catalytic (GCLC) using HepaRG (AID 2283498)
In short: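 Oxidative-stress marker GCLC is measured as mRNA change in human HepaRG liver cells after 48 h chemical treatment in 0.5% DMSO, eight concentrations from 100 uM. Activity is fitted bidirectionally against vehicle.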

[2] = read-out: growth arrest and DNA damage 45 (GADD45G), GADD45G (gene 10912); assay: LTEA_HepaRG_GADD45G: Life Technologies and Expression Analysis (LTEA) Assay for growth arrest and DNA damage 45 (GADD45G) using HepaRG (AID 2283499)
In short: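 Gain or loss of GADD45G mRNA, quantified by TaqMan qRT-PCR against three housekeeping genes, is fitted in both directions relative to 0.5% DMSO. Human HepaRG cultures receive test chemical for 48 h at up to 100 uM.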

[3] = read-out: Glutamate-cysteine ligase regulatory (GCLM), GCLM (gene 2730); assay: LTEA_HepaRG_GCLM: Life Technologies and Expression Analysis (LTEA) Assay for Glutamate-cysteine ligase regulatory (GCLM) using HepaRG (AID 2283500)
In short: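 HepaRG, 48 h dosing, 100 uM top, half-log x8, 0.5% DMSO vehicle. Readout: GCLM mRNA by TaqMan qRT-PCR, housekeeping-normalized (ACTB/GAPDH/POLR2A). Curves fit bidirectionally vs DMSO baseline.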

[4] = read-out: Glutathione S-transferase M3 (GSTM3), GSTM3 (gene 2947); assay: LTEA_HepaRG_GSTM3: Life Technologies and Expression Analysis (LTEA) Assay for Glutathione S-transferase M3 (GSTM3) using HepaRG (AID 2283501)
In short: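 HepaRG, plated 48 h, then serum-free induction medium; test chemical 48 h, duplicate; 100 uM top, half-log x8, 0.5% DMSO. Read-out: GSTM3 mRNA (TaqMan qRT-PCR, Fluidigm array). Bidirectional fit vs DMSO.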

[5] = read-out: Heat shock 70 kDa protein 1 (HSPA1A), gene 3303; assay: LTEA_HepaRG_HSPA1A: Life Technologies and Expression Analysis (LTEA) Assay for Heat shock 70 kDa protein 1 (HSPA1A) using HepaRG (AID 2283502)
In short: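 HepaRG, 48 h exposure, 8-pt half-log CRC from 100 uM in 0.5% DMSO, duplicates. Readout: TaqMan qRT-PCR of HSPA1A mRNA, housekeeping-normalized (ACTB/GAPDH/POLR2A). Bidirectional fit vs 0.5% DMSO baseline.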

[6] = read-out: Hypoxia-inducible factor 1-alpha (Homo sapiens) (UniProt Q16665); assay: LTEA_HepaRG_HIF1A: Life Technologies and Expression Analysis (LTEA) Assay for Hypoxia-inducible factor 1 (HIF1A) Trancription factor using HepaRG (AID 2283503)
In short: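 Gain- or loss-of-signal HIF1A mRNA changes are fitted against a DMSO baseline. HepaRG cultures receive eight concentrations, highest 100 uM, for 48 h in serum-free induction medium with 0.5% DMSO.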

[7] = read-out: 3-Hydroxy-3-Methylglutaryl-CoA Synthase 2 (HMGCS2), HMGCS2 (gene 3158); assay: LTEA_HepaRG_HMGCS2: Life Technologies and Expression Analysis (LTEA) Assay for 3-Hydroxy-3-Methylglutaryl-CoA Synthase 2 (HMGCS2) using HepaRG (AID 2283504)
In short: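 HepaRG, plated 48 h then switched to serum-free induction media; cmpd 8-pt, max 100 uM, 1/2-log, 0.5% DMSO, n=2, 48 h. HMGCS2 mRNA by Fluidigm TaqMan qRT-PCR, ACTB/GAPDH/POLR2A norm; bidirectional fit vs DMSO.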

HGF (gene 3082) = assay: LTEA_HepaRG_HGF: Life Technologies and Expression Analysis (LTEA) Assay for Hepatocyte Growth Facto (HGF) using HepaRG (AID 2283505)
In short: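 Read-out is HGF transcript level by qRT-PCR, normalized to three housekeeping genes, fitted bidirectionally against 0.5% DMSO vehicle. Human HepaRG cells received test chemicals for 48 h at up to 100 uM.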

[8] = read-out: Insulin Like Growth Factor 1 (IGF1), IGF1 (gene 3479); assay: LTEA_HepaRG_IGF1: Life Technologies and Expression Analysis (LTEA) Assay for Insulin Like Growth Factor 1 (IGF1) using HepaRG (AID 2283506)
In short: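 qRT-PCR readout of IGF1 mRNA, normalized to three housekeeping genes, after 48 h chemical exposure of HepaRG cells. Concentrations: 8-point half-log series, top 100 uM, 0.5% DMSO vehicle. Gain or loss fitted against DMSO baseline.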

[9] = read-out: Intercellular Adhesion Molecule 1 (ICAM1), ICAM1 (gene 3383); assay: LTEA_HepaRG_ICAM1: Life Technologies and Expression Analysis (LTEA) Assay for Intercellular Adhesion Molecule 1 (ICAM1) using HepaRG (AID 2283507)
In short: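 Readout is qRT-PCR mRNA level, normalized to three housekeeping genes and fitted bidirectionally against 0.5% DMSO vehicle. Human HepaRG cultures received compound for 48 h, top concentration 100 uM with half-log dilutions.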

[10] = read-out: Interleukin 6 (IL6), IL6 (gene 3569); assay: LTEA_HepaRG_IL6: Life Technologies and Expression Analysis (LTEA) Assay for Interleukin 6 (IL6) using HepaRG (AID 2283509)
In short: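 Changes in IL6 mRNA, up or down relative to 0.5% DMSO controls, were derived from concentration-response curves in human HepaRG cells treated for 48 h at up to 100 uM, with ACTB, GAPDH and POLR2A as normalizers.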

[11] = read-out: Interleukin 6 Receptor (IL6R), IL6R (gene 3570); assay: LTEA_HepaRG_IL6R: Life Technologies and Expression Analysis (LTEA) Assay for Interleukin 6 Receptor (IL6R) using HepaRG (AID 2283510)
In short: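 HepaRG, 48 h exposure, 8-pt half-log series, top 100 uM, 0.5% DMSO vehicle, duplicates. Read-out: TaqMan qRT-PCR of IL6R transcript, housekeeping-gene normalized. Gain or loss fitted relative to DMSO baseline.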

[12] = read-out: Potassium channel subfamily K member 1 (KCNK1), KCNK1 (gene 3775); assay: LTEA_HepaRG_KCNK1: Life Technologies and Expression Analysis (LTEA) Assay for Potassium channel subfamily K member 1 (KCNK1) using HepaRG (AID 2283511)
In short: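 Human HepaRG cultures receive test chemicals for 48 h in 0.5% DMSO, top concentration 100 uM with half-log dilutions. Induction or suppression of KCNK1 mRNA relative to DMSO is derived by bidirectional fitting of qRT-PCR data.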

[13] = read-out: Keratin 19 (KRT19), KRT19 (gene 3880); assay: LTEA_HepaRG_KRT19: Life Technologies and Expression Analysis (LTEA) Assay for Keratin 19 (KRT19) using HepaRG (AID 2283512)
In short: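 KRT19 transcript levels, measured by Fluidigm qRT-PCR against three housekeeping genes, are fitted for gain or loss of signal relative to DMSO. Human HepaRG cells receive test chemicals (top 100 uM, half-log steps, 0.5% DMSO) for 48 hours.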

[14] = read-out: JUN Transcription Factor, JUN (gene 3725); assay: LTEA_HepaRG_JUN: Life Technologies and Expression Analysis (LTEA) Assay for JUN Transcription Factor using HepaRG (AID 2283513)
In short: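 HepaRG, 48 h exposure, 8-pt half-log series top 100 uM, 0.5% DMSO, duplicate. JUN mRNA by qRT-PCR (Fluidigm), housekeeping-normalized (ACTB/GAPDH/POLR2A); bidirectional curve fit vs DMSO baseline.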

[15] = read-out: Lipase C (LIPC), LIPC (gene 3990); assay: LTEA_HepaRG_LIPC: Life Technologies and Expression Analysis (LTEA) Assay for Lipase C (LIPC) using HepaRG (AID 2283514)
In short: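 In this multiplexed gene-expression screen, human HepaRG cultures received test chemicals for 48 h across eight concentrations with 100 uM highest, in duplicate. Values reflect LIPC mRNA induction or suppression versus DMSO vehicle, from normalized qRT-PCR.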

[16] = read-out: Lipoprotein lipase (LPL), LPL (gene 4023); assay: LTEA_HepaRG_LPL: Life Technologies and Expression Analysis (LTEA) Assay for Lipoprotein lipase (LPL) using HepaRG (AID 2283515)
In short: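 Concentration-response testing used half-log steps from 100 uM in 0.5% DMSO on human HepaRG cells, 48 h, duplicate wells. Phenobarbital 1 mM served as induction control; LPL mRNA was normalized to ACTB, GAPDH, POLR2A.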

[17] = read-out: matrix metalloproteinase-10 (MMP10), MMP10 (gene 4319); assay: LTEA_HepaRG_MMP10: Life Technologies and Expression Analysis (LTEA) Assay for matrix metalloproteinase-10 (MMP10) using HepaRG (AID 2283517)
In short: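 In differentiated HepaRG cultures kept in 0.5% DMSO, test chemicals act for 48 h over an eight-point range with a top dose of 100 uM. Expression is then quantified by TaqMan RT-PCR against ACTB, GAPDH and POLR2A.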

[18] = read-out: MicroRNA 122 (MIR122), gene 406906; assay: LTEA_HepaRG_MIR122: Life Technologies and Expression Analysis (LTEA) Assay for MicroRNA 122 (MIR122) using HepaRG (AID 2283516); further: the transcript read is the microRNA miR-122
In short: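 qRT-PCR read-out (TaqMan, Fluidigm array), normalized to three housekeeping genes; HepaRG cells dosed 48 h at 8 concentrations up to 100 uM in 0.5% DMSO, duplicate; gain or loss fitted against DMSO baseline.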

[19] = read-out: Insulin-like growth factor-binding protein 1 (IGFBP1), IGFBP1 (gene 3484); assay: LTEA_HepaRG_IGFBP1: Life Technologies and Expression Analysis (LTEA) Assay for Insulin-like growth factor-binding protein 1 (IGFBP1) using HepaRG (AID 2283508)
In short: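 Thawed HepaRG cells are plated for 48 h, switched to serum-free induction medium, then dosed in duplicate for another 48 h (100 uM top, half-log steps). Lysates in RLT go to qRT-PCR, and gain or loss of signal is fitted relative to vehicle.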

Measured: outcome

Chain of Hypoxia-inducible factor 1-alpha (Homo sapiens) (Q16665 whole entry, looked up): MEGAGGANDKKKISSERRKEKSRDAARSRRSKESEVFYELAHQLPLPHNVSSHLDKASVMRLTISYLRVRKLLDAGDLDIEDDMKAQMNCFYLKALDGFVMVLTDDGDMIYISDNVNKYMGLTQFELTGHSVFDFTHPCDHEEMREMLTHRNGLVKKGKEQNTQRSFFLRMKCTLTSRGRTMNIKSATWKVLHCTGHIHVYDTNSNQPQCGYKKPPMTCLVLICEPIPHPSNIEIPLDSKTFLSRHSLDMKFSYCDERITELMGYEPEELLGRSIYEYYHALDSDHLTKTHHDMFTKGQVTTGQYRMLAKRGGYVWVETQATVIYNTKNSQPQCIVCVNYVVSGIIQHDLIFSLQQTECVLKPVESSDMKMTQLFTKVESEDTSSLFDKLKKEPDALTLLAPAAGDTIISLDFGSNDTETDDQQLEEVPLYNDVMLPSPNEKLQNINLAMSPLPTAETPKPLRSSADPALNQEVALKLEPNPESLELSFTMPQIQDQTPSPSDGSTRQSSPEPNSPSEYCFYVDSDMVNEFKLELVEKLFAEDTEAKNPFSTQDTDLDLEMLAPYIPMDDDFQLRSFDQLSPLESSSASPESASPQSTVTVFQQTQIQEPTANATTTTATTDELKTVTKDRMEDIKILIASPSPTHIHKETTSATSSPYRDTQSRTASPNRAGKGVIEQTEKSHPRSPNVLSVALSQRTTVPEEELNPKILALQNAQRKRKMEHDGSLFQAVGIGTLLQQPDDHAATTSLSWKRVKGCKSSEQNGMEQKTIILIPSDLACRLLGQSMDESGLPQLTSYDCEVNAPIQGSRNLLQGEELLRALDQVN

CNC(=S)S
not listed: [18] | [19]
inactive: all other assays above

COC(=O)c1ccccc1C(=O)OC
not listed: [19]
inactive: all other assays above

CNC(=O)ON=CC(C)(C)SC
inactive: all assays above
